Bioassay records as filed in PubChem.
Shown are actives, neighbours in structure and some others; about 27% of the full set was active somewhere.
CYP2C9 inh = blockers of cytochrome P450 2C9 activity – biochemical, luminescence, ADME assay, primary screen; CYP2C9 Supersomes, luciferin-H conversion; inhibition, % at 5 µM; 96,000 compounds, 20% hits; P11712; AID 777, 2007;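 active = blocking of liver enzyme CYP2C9 beyond about 50% at 5 µM, limit read from the data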
Target sequence (P11712 whole entry, looked up): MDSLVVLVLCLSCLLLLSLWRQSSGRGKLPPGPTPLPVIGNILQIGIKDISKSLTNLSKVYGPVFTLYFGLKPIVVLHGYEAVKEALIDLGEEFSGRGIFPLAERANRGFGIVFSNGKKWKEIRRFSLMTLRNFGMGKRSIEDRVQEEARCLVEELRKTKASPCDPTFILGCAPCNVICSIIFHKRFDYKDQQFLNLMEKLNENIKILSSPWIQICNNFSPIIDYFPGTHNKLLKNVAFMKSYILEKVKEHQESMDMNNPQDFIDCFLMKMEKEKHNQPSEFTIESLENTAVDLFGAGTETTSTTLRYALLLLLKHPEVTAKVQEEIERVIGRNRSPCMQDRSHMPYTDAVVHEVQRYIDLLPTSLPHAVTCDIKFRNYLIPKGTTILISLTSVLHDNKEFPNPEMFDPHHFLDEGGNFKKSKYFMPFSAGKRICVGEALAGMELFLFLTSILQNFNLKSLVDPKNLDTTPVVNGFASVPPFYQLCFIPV
CYP2C9 act = human CYP2C9 activators, primary screen, biochemical, luminescence. Cytochrome P450 2C9 (Homo sapiens), P11712. recombinant CYP2C9, luciferin-H conversion; stronger effect = higher value; factor 1 = untreated enzyme, 0 = blocked. activation factor at 5 µM. 96,000 compounds, 1.4% hits. AID 1024, 2008;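 active = activation factor of 2 or more for CYP2C9 at a 5 µM dose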;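 note: 0 = sulfaphenazole-blocked wells and 1 = vehicle-only wells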
CYP2C19 inhib = blockers of cytochrome P450 2C19 activity – biochemical, luminescence, ADME assay, primary screen; 96,000 compounds, 21% hits; inhibition, % at 5 µM; P33261; CYP2C19 Supersomes, luciferin-H EGE luminescence, 30 min;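 active = CYP2C19 inhibition above a set limit at 5 µM in the primary screen, cut at about 50% in these data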;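 note: plate controls were negative control wells for no effect and 2.5 mM tranylcypromine positive control for full effect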
CYP2C19 act = human CYP2C19 activators, primary screen, biochemical, luminescence; 96,000 tested, under 10 active; activation factor at 5 µM; recombinant CYP2C19, luciferin-H EGE luminescence; stronger effect = higher value; 0 = fully inhibited enzyme, 1 = untreated enzyme; AID 1025, 2008;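 active = activation factor of at least 2 at 5 µM in the primary screen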;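 note: 0 = wells with 2.5 mM tranylcypromine and 1 = vehicle-only wells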
sEH inhibitor = soluble epoxide hydrolase inhibitors, primary screen, biochemical, human sEH | inhibition, % at 2 µM | recombinant human sEH enzymatic activity assay | Bifunctional epoxide hydrolase 2 (Homo sapiens), P34913 | 91,000 compounds, 0.34% hits | AID 707, 2007; in the data active = inhibition above about 80%
sEH activator = soluble epoxide hydrolase activators, primary screen, biochemical, human sEH; purified human sEH enzymatic activity, activator screen; 91,000 compounds, 0.04% hits; activation, % at 2 µM; Bifunctional epoxide hydrolase 2 (Homo sapiens), P34913; in the data active = activation above about 37%
Numbers without * were called inactive.

`c1ccc2c(COn3nnc4ccccc43)cccc2c1` gave CYP2C9 inh 70*, CYP2C9 act 0.3, CYP2C19 inhib 96*, CYP2C19 act 0, sEH inhibitor -14 and sEH activator 14.
CCOC(=O)c1c(C)oc2c1c(C=NCc1ccccn1)c(O)c1ccccc12 was read as CYP2C9 inh 86*, CYP2C9 act 0.1, CYP2C19 inhib 64* and CYP2C19 act 0.4.
Screening CCn1c2ccccc2c2cc(NC(=O)COC(=O)Cc3cn4ccsc4n3)ccc21 returned CYP2C9 inh -78, CYP2C9 act 1.8, CYP2C19 inhib 90* and CYP2C19 act 0.1.
`Cc1nnc(SCCN2C(=O)c3ccccc3C2=O)[nH]c1=O` gave CYP2C9 inh 12, CYP2C9 act 0.9, CYP2C19 inhib 0, CYP2C19 act 1, sEH inhibitor -3 and sEH activator 2.
`CC1CCCN(c2c([N+](=O)[O-])c(=O)oc3ccccc23)C1` (stereo unspecified) gave CYP2C9 inh 26, CYP2C9 act 0.7, CYP2C19 inhib 94*, CYP2C19 act 0.1, sEH inhibitor -18 and sEH activator 18.
For O=C(Cc1ccccc1)Nc1nc2ccccc2[nH]1 the results were CYP2C9 inh 34, CYP2C9 act 0.7, CYP2C19 inhib 42, CYP2C19 act 0.6, sEH inhibitor -4 and sEH activator 4.
O=C(Cc1ccc(-n2cccc2)cc1)N1CCN(c2ccccc2F)CC1 was read as CYP2C9 inh 63*, CYP2C9 act 0.4, CYP2C19 inhib 50, CYP2C19 act 0.5, sEH inhibitor 10 and sEH activator -11.
`CCOc1nnnc2c1sc1nc(N3CCOCC3)c3c(c12)CC(C)(C)OC3` gave sEH inhibitor 6 and sEH activator -6.
`O=C(CN(Cc1ccccc1)S(=O)(=O)c1ccc2c(c1)OCCO2)Nc1ccc2c(c1)OCCO2` gave CYP2C9 inh 96*, CYP2C9 act 0, CYP2C19 inhib 43 and CYP2C19 act 0.6.
`CC(C)Nc1nnc(SCC(=O)c2c(N)n(Cc3ccccc3)c(=O)n(C)c2=O)s1` gave CYP2C9 inh 58*, CYP2C9 act 0.4, CYP2C19 inhib 28, CYP2C19 act 0.7, sEH inhibitor 14 and sEH activator -15.
`COC(=O)c1cc(=O)c2ccc(OC)cc2o1` gave CYP2C9 inh -4, CYP2C9 act 1, CYP2C19 inhib 13 and CYP2C19 act 0.9.
For COC(=O)C1CCN(C(=O)Cc2ccc(OC)c(OC)c2)CC1 the results were sEH inhibitor 7 and sEH activator -6.
`O=C(OCCN=C1NS(=O)(=O)c2ccccc21)c1cccnc1` gave CYP2C9 inh 16, CYP2C9 act 0.8, CYP2C19 inhib 12, CYP2C19 act 0.9, sEH inhibitor -19 and sEH activator 17.
O=C(CSc1nn(-c2ccccc2)c(=S)s1)Nn1cnnc1 was read as CYP2C9 inh 98*, CYP2C9 act 0, CYP2C19 inhib 64* and CYP2C19 act 0.4.
`O=C(c1ccncc1)c1nccn1-c1ccccn1` gave CYP2C9 inh 81*, CYP2C9 act 0.2, CYP2C19 inhib 75*, CYP2C19 act 0.2, sEH inhibitor -12 and sEH activator 11.
Cc1cccc(OCC(=O)N(Cc2cccs2)C2CCS(=O)(=O)C2)c1C (stereo unspecified) was read as CYP2C9 inh -3, CYP2C9 act 1, CYP2C19 inhib 11, CYP2C19 act 0.9, sEH inhibitor 4 and sEH activator 0.
